Measurements published in PubChem BioAssay (NCATS).
Inconclusive results are not listed. Unmarked numbers belong to inactive results. Activity calls are given as the source filed them. Calls follow the shape of the dose curve; as a rule, active = well fitted inhibition curve with a large enough effect; inconclusive = small, poorly fitted or top-dose-only effect; inactive = no such curve, though single readings can be large or run the other way.

Assay: qHTS assay to identify inhibitors of the type 1 interferon - major histocompatibility complex class I in skeletal muscle: Counter screen cell viability and HiBit confirmation (AID 1347412); also: nearly all actives have a fitted effect of over 60% in size
Settings: iHSKM muscle cells + IFN-b, HiBiT or CellTiter-Glo, 24 h; HiBiT
Excerpt: Assay Submitter (PI): Travis B. Kinder Ph.D. & James Inglese Ph.D. Assay Development and Screening Technology Laboratory (ADST) National Center for Advancing Translational Sciences (NCATS), Rockville, MD National Institute of Health (NIH), Bethesda, Maryland Idiopathic inflammatory myopathies, collectively referred to as myositis, are a group of rare autoimmune diseases characterized by skeletal muscle inflammation, weakness, and usually accompanied by systemic pathologies of the skin, lungs, or vasculature. Current immunosuppressive therapies and glucocorticoids are often not curative and are accompanied by harsh side effects, especially in children with juvenile myositis. We initiated a drug repurposing and development program to identify more targeted, less toxic therapeutics to treat myositis. Although its cause is not known, muscle from a subset of patients have an abundance of the inflammatory type 1 interferon (IFN) and a down-stream product major histocompatibility complex class I (MHC class I), which are both thought to contribute to damage and weakness. We conducted quantitative high throughput screening on 6,576 compounds (4,679 unique) through a series of cell-based assays to identify those that inhibit the IFN-stimulated expression of MHC class I in muscle precursor cells (myoblasts). The compound identification and evaluation strategy utilized a primary screen with reporter-tagged MHC class I in genome-engineered myoblasts, ATP content counter screen for viability, HLA-ABC immunofluorescence secondary screen, and HLA-B RT-qPCR tertiary screen. The primary screen utilized CRISPR/Cas9 genome-engineering of immortalized human myoblasts, C25cl48, where a pro-luminescent reporter HiBit was fused to the C-terminus of endogenous MHC class I allele HLA-B*08:01 (HLA-B HiBit myoblasts). HiBit is an 11 amino acid fragment of NanoLuc luminescent reporter (Promega Corporation), and when complexed to the larger LgBit fragment, the reconstituted enzyme produces light in the presence of furimazine substrate (Schwinn et al., 2018). Briefly, HLA-B HiBit myoblasts were plated into 1536-well plates, treated with 4.0 ng/ml human IFN-beta and 650 inhibitory compounds identified from primary screening in a 12-point, 1:3 titration with a high final concentration of 46 uM. Compounds were pinned into duplicate plates, with one for HiBit confirmation and one for ATP content viability assay. After 24 hrs of treatment, cells were assayed by either Nano-Glo HiBiT Lytic Detection System (Promega) or CellTiter Glo (Promega), and luminescence measured by a ViewLux 1430 Ultra HTS (Perkin Elmer). References: Schwinn MK, Machleidt T, Zimmerman K, Eggers CT, Dixon AS, Hurst R, Hall MP, Encell LP, Binkowski BF, Wood K V. 2018. CRISPR-Mediated Tagging of Endogenous Proteins with a Luminescent Peptide. ACS Chem Biol 13:467-474. doi:10.1021/acschembio.7b00549
PROTOCOL TABLE (as described by Inglese et al., 2007) SEQUENCE No. (e.g., 1, 2, 3, etc.); […] (e.g., Cells, Incubation, Reagent, etc.); VALUE; DESCRIPTION 1a; Cells; 5 uL; Use a Multidrop Combi (Thermo Scientific) to seed 300 cells/well into 16 Greiner 1536 well white/solid bottom, high base, TC plates in 5 ul/well of iHSKM growth medium (GM) without dexamethasone into columns 1+2. Add metal lids with gas-exchange holes 1b; Cells; 5 uL; Use a Multidrop Combi (Thermo Scientific) to seed 300 cells/well into 16 Greiner 1536 well white/solid bottom, high base, TC plates in 5 ul/well of iHSKM GM without dexamethasone + 4 ng/ml IFN-b into columns 3 - 48. Add metal lids with gas-exchange holes 2; Incubate; 1 hr; Incubate at 37 C, 5% CO2, 95% RH 3; Compounds; 23 nl; Use Pin Tool (Wako) to transfer DMSO control, 92 uM final digitonin cytotoxic control, ruxolitinib IFN-b inhibitor control [High Concentration = 80 uM final, 16-pt, 1:2 in duplicate], and library compounds in DMSO. […]
% is scaled to controls: 0 for no effect and ±100 for the full control effect; potency is read from the fitted curve at half-maximal effect.

**Q.** Which Potency does the source give for `CN1CCN(Cc2ccc(NC(=O)Nc3ccc(Oc4cc(NC(=O)C5CC5)ncn4)cc3)cc2C(F)(F)F)CC1` here?
**A.** 0.442 µM (active)

**Q.** With `C#Cc1cccc(Nc2ncnc3cc(OC)c(OCCCCCCC(=O)NO)cc23)c1` as the compound, how does the Potency read?
**A.** 2.49 µM (active)

**Q.** With `CC[C@@H]1C(=O)N(C)c2cnc(Nc3ccc(C(=O)NC4CCC(N5CCN(CC6CC6)CC5)CC4)cc3OC)nc2N1C(C)C` (stereo not given in full) as the compound, how does the Potency read?
**A.** 6.25 µM (active)

**Q.** Which Potency does the source give for `CN1CCC(CNc2ccc3ncc(-c4cccc(OC(F)(F)F)c4)n3n2)CC1` here?
**A.** 22.2 µM (active)

**Q.** For `Cc1ccc(C(N)=O)cc1Nc1nccc(-c2cn(C(C)C)c3cnccc23)n1`, which Potency is on record?
**A.** 2.49 µM (active)

**Q.** Which Potency does the source give for `N#CCNC(=O)c1ccc(-c2ccnc(Nc3ccc(N4CCOCC4)cc3)n2)cc1` here?
**A.** 4.43 µM (active)

**Q.** Which Potency does the source give for `c1cc(-c2cnn3cc(-c4ccc(OCCN5CCCCC5)cc4)cnc23)ccn1` here?
**A.** 14 µM (active)

**Q.** For `CCN1CCN(Cc2ccc(-c3cc4c(N[C@H](C)c5ccccc5)ncnc4[nH]3)cc2)CC1`, which Potency is on record?
**A.** 19.8 µM (active)

**Q.** With `COc1cc2c(Oc3ccc4[nH]c(C)cc4c3F)ncnc2cc1OCCCN1CCCC1` as the compound, how does the Potency read?
**A.** 19.8 µM (active)

**Q.** For `Cc1cc(CN2CCN(c3c(Br)cnc4nc(-c5ccc(N6CCN(C)CC6)cc5)[nH]c34)CC2)no1`, which Potency is on record?
**A.** 8.83 µM (active)

**Q.** For `Cc1ccc(C(=O)Nc2ccc(CN3CCN(C)CC3)c(C(F)(F)F)c2)cc1C#Cc1cnc2cccnn12`, which Potency is on record?
**A.** 6.25 µM (active)

**Q.** With `CN1CCN(c2cc(C(=O)Nc3ccc4c(c3)-c3c(c(C(N)=O)nn3-c3ccc(F)cc3)CC4)c(Cl)cn2)CC1` as the compound, how does the Potency read?
**A.** 22.2 µM (active)

**Q.** Which Potency does the source give for `CC(C)c1cc(-c2n[nH]c(=O)n2-c2ccc3c(ccn3C)c2)c(O)cc1O` here?
**A.** 0.0176 µM (active)

**Q.** With `C[C@@H](Oc1cc(-c2cnn(C3CCNCC3)c2)cnc1N)c1c(Cl)ccc(F)c1Cl` as the compound, how does the Potency read?
**A.** 17.6 µM (active)

**Q.** Which Potency does the source give for `COCCn1c2c([n+](Cc3cnccn3)c1C)C(=O)c1ccccc1C2=O` here?
**A.** 1.98 µM (active)

**Q.** With `CC(C)c1nn(-c2c(Cl)cccc2Cl)c2nc(Cc3ccc(OCCO)cc3)[nH]c(=O)c12` as the compound, how does the Potency read?
**A.** 0.0352 µM (active)

**Q.** Which Potency does the source give for `CC(C)[C@H](C(=O)Nc1ccc(C(=O)NO)cc1)c1ccccc1` here?
**A.** 1.11 µM (active)

**Q.** With `COc1cccc2nc(-c3cccs3)nc(NN3C(=O)C=C(C)C3=O)c12` as the compound, how does the Potency read?
**A.** 2.79 µM (active)

**Q.** With `COc1ccc(F)c(F)c1C(=O)c1cnc(NC2CCN(S(C)(=O)=O)CC2)nc1N` as the compound, how does the Potency read?
**A.** 1.11 µM (active)

**Q.** For `CCc1c2c(nc3ccc(O)cc13)-c1cc3c(c(=O)n1C2)COC(=O)[C@]3(O)CC`, which Potency is on record?
**A.** 1.4 µM (active)

Same assay, conditions: iHSKM muscle cells + IFN-b, HiBiT or CellTiter-Glo, 24 h; HiBiT; at 45.9 µM (top of the series)

**Q.** For `c1ccc2c(CCNc3ccc(Nc4ccncc4)cc3)c[nH]c2c1`, which activity change, negative = inhibition is on record?
**A.** 19.8%

Same assay, conditions: iHSKM muscle cells + IFN-b, HiBiT or CellTiter-Glo, 24 h; Viability

**Q.** With `CN1CCC(CNc2ccc3ncc(-c4cccc(OC(F)(F)F)c4)n3n2)CC1` as the compound, how does the Potency read?
**A.** 31.3 µM (active)

**Q.** Which Potency does the source give for `CNC(=O)c1c(F)cccc1Nc1nc(Nc2cc3c(cc2OC)CCN3C(=O)CN(C)C)nc2[nH]ccc12` here?
**A.** 24.9 µM (active)

**Q.** With `COc1cc2c(Oc3ccc4[nH]c(C)cc4c3F)ncnc2cc1OCCCN1CCCC1` as the compound, how does the Potency read?
**A.** 19.8 µM (active)

**Q.** With `Cc1cc(CN2CCN(c3c(Br)cnc4nc(-c5ccc(N6CCN(C)CC6)cc5)[nH]c34)CC2)no1` as the compound, how does the Potency read?
**A.** 11.1 µM (active)

**Q.** For `Cc1ccc(C(=O)Nc2ccc(CN3CCN(C)CC3)c(C(F)(F)F)c2)cc1C#Cc1cnc2cccnn12`, which Potency is on record?
**A.** 15.7 µM (active)

**Q.** With `CN1CCN(c2cc(C(=O)Nc3ccc4c(c3)-c3c(c(C(N)=O)nn3-c3ccc(F)cc3)CC4)c(Cl)cn2)CC1` as the compound, how does the Potency read?
**A.** 27.9 µM (active)

**Q.** For `C[C@@H](Oc1cc(-c2cnn(C3CCNCC3)c2)cnc1N)c1c(Cl)ccc(F)c1Cl`, which Potency is on record?
**A.** 27.9 µM (active)

**Q.** For `COCCn1c2c([n+](Cc3cnccn3)c1C)C(=O)c1ccccc1C2=O`, which Potency is on record?
**A.** 2.49 µM (active)

Same assay, conditions: iHSKM muscle cells + IFN-b, HiBiT or CellTiter-Glo, 24 h; Viability; at 45.9 µM (top of the series)

**Q.** With `c1ccc2c(CCNc3ccc(Nc4ccncc4)cc3)c[nH]c2c1` as the compound, how does the activity change, negative = inhibition read?
**A.** -28.3%

**Q.** Which activity change, negative = inhibition does the source give for `CN1CCN(Cc2ccc(NC(=O)Nc3ccc(Oc4cc(NC(=O)C5CC5)ncn4)cc3)cc2C(F)(F)F)CC1` here?
**A.** 13.9%

**Q.** Which activity change, negative = inhibition does the source give for `C#Cc1cccc(Nc2ncnc3cc(OC)c(OCCCCCCC(=O)NO)cc23)c1` here?
**A.** -17%

**Q.** For `Cc1ccc(C(N)=O)cc1Nc1nccc(-c2cn(C(C)C)c3cnccc23)n1`, which activity change, negative = inhibition is on record?
**A.** 26.3%

**Q.** For `N#CCNC(=O)c1ccc(-c2ccnc(Nc3ccc(N4CCOCC4)cc3)n2)cc1`, which activity change, negative = inhibition is on record?
**A.** -6.53%

**Q.** For `CC(C)c1nn(-c2c(Cl)cccc2Cl)c2nc(Cc3ccc(OCCO)cc3)[nH]c(=O)c12`, which activity change, negative = inhibition is on record?
**A.** 27.7%

**Q.** With `COC(=O)Nc1nc2ccc(C(=O)c3ccc(F)cc3)cc2[nH]1` as the compound, how does the activity change, negative = inhibition read?
**A.** -28.8%

**Q.** For `CC(C)[C@H](C(=O)Nc1ccc(C(=O)NO)cc1)c1ccccc1`, which activity change, negative = inhibition is on record?
**A.** -7.44%

**Q.** For `COc1cccc2nc(-c3cccs3)nc(NN3C(=O)C=C(C)C3=O)c12`, which activity change, negative = inhibition is on record?
**A.** 41.4%

**Q.** For `COc1ccc(F)c(F)c1C(=O)c1cnc(NC2CCN(S(C)(=O)=O)CC2)nc1N`, which activity change, negative = inhibition is on record?
**A.** 14.1%

**Q.** With `CCc1c2c(nc3ccc(O)cc13)-c1cc3c(c(=O)n1C2)COC(=O)[C@]3(O)CC` as the compound, how does the activity change, negative = inhibition read?
**A.** -11.1%
